Compound activity (PubChem BioAssay)
RGS4 inh: inhibitors of human regulator of G protein signaling 4. 390,000 tested, 0.039% active. AID 504845. Potency, µM (highest dose often 114 µM), hits mostly inhibitors. Transcreener GDP fluorescence polarization, RGS4-accelerated GTP hydrolysis. P49798; also: nearly all actives have a fitted effect of over 75% in size
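MLSMR compounds (23 nl, pin-transferred) preincubated 10 min at room temperature with a 500nM (2x) first reagent, then RGS4 at 900nM (2x) plus Transcreener GDP mix added; fluorescence polarization (620/688 nm) read before and after 90 min at 30 °C.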
D3 antag: D3 dopamine receptor (human) antagonism | 360,000 tested, 2.5% active | D3R cells, DiscoveRx beta-arrestin luminescence, antagonist mode; hits give low values | max response, negative = inhibition, % | P35462; in the data active = max response below about -50%; inconclusive = no clear call, values can overlap the other calls
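Cells plated overnight at 1500 cells/well, then exposed to library compounds with dopamine controls for 90 minutes at 37 degrees C. DiscoveRx reagent added for 30–60 minutes at room temperature; luminescence read, quantitative HTS format.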
BRCA1 expr up: activators of BRCA1 expression; Potency, µM (titrated, usually from 46.1 µM), most hits filed as activators; 380,000 tested, 1.1% active; MCF7-BRCA1-FFLuc reporter, luminescence, 48 h; response scale: scaled: vehicle 0%, 10 µM genistein 100%; also: nearly all actives have a fitted effect of over 80% in size
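MCF7-BRCA1-FFLuc cells, 2000/well in phenol-red-free MEM, attached 2 h then treated 48 h at 37 C. Luciferase luminescence read 15 min after reagent; normalized to genistein maximum activation (10microM) and DMSO, concentration-response fitted.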
D3 ag: agonists of human D3 dopamine receptor; P35462; D3R DiscoveRx beta-arrestin cells, luminescence, 90 min; max activation, %; 410,000 tested, 0.58% active; in the data active = max activation above about 30%
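Agonist-mode cell screen: cells plated at 1500/well and incubated overnight at 37 °C, then exposed to library compounds for 90 min at 37 °C. Detection reagent was added for 30–60 min at room temperature, and luminescence was read.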
PTHR1 ag: agonists of human PTHR1 parathyroid hormone receptor | 410,000 tested, 0.075% active | AID 743266 | Q03431 | HEK293 GP2 PTHR1 cells, GloSensor cAMP luminescence, 1 h | Potency, µM (top dose mostly 115 µM), most hits filed as activators; also: nearly all actives have a fitted effect of over 55% in size
Target sequence (Q03431 whole entry, looked up): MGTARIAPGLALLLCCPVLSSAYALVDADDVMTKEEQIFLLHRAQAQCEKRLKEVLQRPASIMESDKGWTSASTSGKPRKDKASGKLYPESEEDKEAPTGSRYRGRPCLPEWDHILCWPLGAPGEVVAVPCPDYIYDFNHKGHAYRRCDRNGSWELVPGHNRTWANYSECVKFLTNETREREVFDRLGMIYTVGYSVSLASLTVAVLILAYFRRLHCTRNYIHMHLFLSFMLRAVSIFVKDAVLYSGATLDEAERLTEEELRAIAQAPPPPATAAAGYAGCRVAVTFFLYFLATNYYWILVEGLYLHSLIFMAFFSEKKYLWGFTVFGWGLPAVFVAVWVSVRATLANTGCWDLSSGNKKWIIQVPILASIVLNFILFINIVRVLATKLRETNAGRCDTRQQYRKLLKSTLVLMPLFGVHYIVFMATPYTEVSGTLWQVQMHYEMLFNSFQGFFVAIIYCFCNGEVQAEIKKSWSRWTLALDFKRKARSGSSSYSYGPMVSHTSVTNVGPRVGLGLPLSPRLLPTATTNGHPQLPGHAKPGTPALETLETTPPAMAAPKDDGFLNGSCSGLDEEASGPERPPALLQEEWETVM
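HEK-293-derived GP2 cells expressing PTHR1 and a GloSensor cAMP reporter, 3,000/well, plated overnight, given luciferin plus IBMX (each 0.5 mM as added) for 1 h at 37 °C, then compound for 1 h at 37 °C. Luminescence was read after 15 min at room temperature.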
B2AR arrestin: beta2AR (human) beta-arrestin recruitment activity | P07550 | Potency, µM (top dose mostly 46.1 µM), usual class: activators | 330,000 tested, 0.02% active | beta-arrestin recruitment to beta2AR, cell-based reporter | AID 492947; also: nearly all actives have a fitted effect of over 65% in size
Large screens that a line does not name were inactive; ! = a repeat was not active. Hits are enriched below; roughly 3.7% of the tested compounds scored in any of these assays. Unless noted, calls follow the shape of the dose curve; as a rule, active = well fitted curve in the direction sought with a large enough effect; inconclusive = small, poorly fitted or top-dose-only effect, or another doubt; inactive = no such curve, though single readings can be large; an effect the other way counts as inactive or inconclusive.

Cc1ccc(-c2cc(C(=O)NCc3ccccn3)no2)cc1	BRCA1 expr up 11µM
CCSc1nn2c(=O)c3ccccc3nc2s1	BRCA1 expr up 2.5µM
Cc1ccc(C)c(S(=O)(=O)Nc2ccc(C(=O)NCC(c3ccco3)N(C)C)cc2)c1 (stereo not given)	D3 antag -52.9
Cn1ccc2cc(S(=O)(=O)N3CCN(C(=O)Nc4ccc(F)cc4F)CC3)ccc21	none (no result: D3 antag, B2AR arrestin)
O=C(OCc1nnc(-c2ccccc2)o1)c1ccc(Cl)cc1	none
COc1ccc(NC(=O)CCl)cn1	none (no result: RGS4 inh, D3 antag, BRCA1 expr up, D3 ag, PTHR1 ag)
C=CSc1sc(Cl)c(N2CCOCC2)c1[N+](=O)[O-]	none
COc1cc(NC(=O)CCS(=O)(=O)c2ccc3c(c2)n(C)c(=O)c(=O)n3C)cc(OC)c1	PTHR1 ag 22µM!
Cc1ccc(N2Cc3ccccc3C2=S)cc1	BRCA1 expr up 4µM
Nc1nonc1C(=O)OCC(=O)N1CCOCC1	none
CCN(C(=O)c1cc2c(s1)-c1ccccc1OC2)c1cc(OC)ccc1OC	D3 antag -54
O=C1N[C@@H](Cc2ccccc2)C(=O)N2CCC[C@@H]12	none
Cc1ccccc1NS(=O)(=O)c1ccc(C(=O)NCC(c2ccco2)N(C)C)cc1 (stereo not given)	D3 antag -57.3
CC(=O)NCCC1CCCCN1C(=O)c1cc(COc2cc(C)ccc2C)on1 (stereo not given)	BRCA1 expr up 7.08µM
O=C(C1CCCCN1S(=O)(=O)c1ccccc1[N+](=O)[O-])N1CCCC1 (stereo not given)	D3 antag -53
COc1ccc(CCN(C)CCCC(C#N)(c2cc(OC)c(OC)c(OC)c2)C(C)C)cc1OC (stereo not given)	D3 antag -57.3, B2AR arrestin inconclusive
Cc1ccc(-n2c(=O)c3ccccc3n(CC(=O)Nc3cccc(C(F)(F)F)c3)c2=O)cc1	none (no result: D3 antag, B2AR arrestin)
CC1(C(=O)NCc2ccccc2)Cc2c(-c3ccccc3)ccnc2O1 (stereo not given)	D3 antag inconclusive (no result: RGS4 inh, B2AR arrestin)
COc1ccc(C(=O)C=CNNC(=O)c2ccc(Cl)cc2)cc1	D3 antag -54
COc1ccc(S(=O)(=O)N(C)c2ccc(C(=O)N3CCCCC3)cc2)cc1	D3 ag 38
CC(C)(C)OC(=O)NCCCC[C@@H](C(=O)N1CCN(C(=O)OC(C)(C)C)CC1)n1cc(CCC(=O)O)nn1	D3 ag 38
COc1ccc(NS(=O)(=O)c2cccc(C(=O)N/N=C(\C)c3ccc(-n4ccnc4)cc3)c2)cc1	none
O=c1cc(O)c2ccccc2n1Cc1ccccc1F	none
Cc1ccccc1CNc1ncnc2c1ncn2[C@@H]1O[C@H](CO)[C@@H](O)[C@H]1O	none (no result: RGS4 inh, D3 antag, BRCA1 expr up, PTHR1 ag, B2AR arrestin)
O=C(c1cc2ccccc2cc1OCC(O)CN1CCCCC1)N1CCCCC1 (stereo not given)	D3 antag -85.3
O=C(C1CC(=O)N(c2ccccc2)C1)N1CCN(c2ccc(F)cc2)CC1 (stereo not given)	D3 antag -69
COc1cccc(CC(=O)Nc2ccc3c(c2)c(=O)n(C)n3-c2ccc(C(C)(C)C)cc2)c1	D3 antag -58 (no result: RGS4 inh, B2AR arrestin)
O=[N+]([O-])c1ccc(Cl)c(S(=O)(=O)NCCc2ccccn2)c1	none
Cc1csc(=N)n1CC(=O)N1CCc2ccccc21	D3 antag -85.7
Cc1nn2c(=O)cc(COC(=O)c3ccc(NC(=O)c4cccc(Br)c4)cc3)nc2s1	none (no result: D3 antag, BRCA1 expr up, B2AR arrestin)
CC1=C(C(=O)N(C)C)CC(CC(=O)NC2CCCCC2)C(=O)N1Cc1ccccc1 (stereo not given)	none (no result: RGS4 inh, B2AR arrestin)
CC(C)(C)OC(=O)CC1(C#N)c2ccccc2C(Br)=CN1C(=O)c1ccccc1 (stereo not given)	none
O=[N+]([O-])c1cccc(SSc2cccc([N+](=O)[O-])c2)c1	D3 antag -69 (no result: B2AR arrestin)
COc1ccc(OC(C)C(=O)NCc2nc(-c3cccc(C)c3)no2)cc1 (stereo not given)	none (no result: D3 antag, BRCA1 expr up, B2AR arrestin)
COc1ccc(CC(=O)c2ccc(OC3OC(CO)C(O)C(O)C3O)cc2O)cc1 (stereo not given)	BRCA1 expr up 11µM
COc1ccc(S(=O)(=O)N2CCN(c3ccccc3)CC2)cc1OC	PTHR1 ag inconclusive (no result: B2AR arrestin)
COCCCNC(=O)C1CCN(C(=O)c2cc3sccc3n2Cc2ccc(F)cc2)CC1	none
Cc1ccc(C)c(OCc2cc(C(=O)N3CCOCC3)no2)c1	RGS4 inh inconclusive, BRCA1 expr up 17.8µM
CS(=O)(=O)c1ccc(C(=O)OCc2nnc(-c3ccccc3)o2)cc1[N+](=O)[O-]	D3 antag -60
COc1cc(C(=O)COC(=O)c2ccc3c(c2)OCCO3)cc(OC)c1OC	D3 antag inconclusive (no result: RGS4 inh, B2AR arrestin)
Cc1cc(/C=N/NC(N)=S)c(C)n1-c1cccc(Cl)c1	RGS4 inh inconclusive
O=C(Nc1ccc(NC(=O)c2ccco2)cc1)c1cnccn1	BRCA1 expr up 13µM
CN(C)C(CNC(=O)Nc1cccc(Cl)c1)c1cccnc1 (stereo not given)	D3 antag -52
COC(=O)c1cc2oc(C)cc2n1Cc1ccccc1Cl	none (no result: D3 antag, BRCA1 expr up, B2AR arrestin)
COc1ccc(CN2CCN(c3ccccc3OC)CC2)cc1OC	D3 antag -77
O=C(COC(=O)CCSc1ccccc1)Nc1ccccc1Br	none
CN(c1ccc(F)cc1)S(=O)(=O)N1CCCC(C(=O)NCc2cccc(Br)c2)C1 (stereo not given)	none (no result: D3 antag, BRCA1 expr up, B2AR arrestin)
COCCNC(=O)COc1ccc(OCCNC[C@@H](O)COc2ccccc2)cc1	none (no result: D3 antag, BRCA1 expr up, D3 ag, PTHR1 ag, B2AR arrestin)
CC1CCN(CCOCCSc2ccc(Cl)cc2)CC1	D3 antag -110
O=C(CNc1cccc([N+](=O)[O-])c1)NC(=O)NC1CCCCC1	D3 antag inconclusive
NC[C@H]1O[C@H](O[C@H]2[C@H](O)[C@@H](O[C@H]3O[C@H](CO)[C@@H](O)[C@H](N)[C@H]3O)[C@H](N)C[C@@H]2N)[C@H](O)[C@@H](O)[C@@H]1O	none (no result: RGS4 inh, D3 antag, BRCA1 expr up, PTHR1 ag, B2AR arrestin)
CCn1c(=O)c([N+](=O)[O-])c(Cl)c2ccccc21	RGS4 inh inconclusive, D3 antag -115
Fc1cc2[nH]cnc2cc1Cl	none
CC1CCN(S(=O)(=O)N2CCC(C(=O)NCc3ccc(F)cc3Cl)CC2)CC1	none (no result: RGS4 inh, B2AR arrestin)
Cc1csc(Nc2nc(N)c(C(=O)Nc3ccccc3)o2)n1	BRCA1 expr up 7.94µM
O=C(NCc1ccccc1)c1ccc(N2CCC3(CC2)CC(c2ccc(Cl)cc2)=NO3)c([N+](=O)[O-])c1	D3 antag -63
Cc1ccc(N2CCN(CC3CC=CCC3)CC2)cc1 (stereo not given)	D3 antag -141.4
COc1ccc(F)cc1C(=O)C1CCCN(Cc2c[nH]c3ccccc23)C1 (stereo not given)	D3 antag -107
